KB-V1 cytotox: kills drug-selected multidrug resistant KB-V1 cells; KB-V1 MDR cells viability, CellTiter-Glo, 72 h; Potency, µM (doses to about 46.1 µM), hits mostly cytotoxic; 400,000 tested, 3.4% active; AID 1347076; further: on the % scale 0 is the no-effect control and ±100 the full control effect; nearly all actives have a fitted effect of over 60% in size
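Potencies derive from concentration-effect curves fitted to normalized luminescence (CellTiter-Glo) of KB-V1 cells treated for 72 h at 37 degrees C in phenol-red-free DMEM containing 10% FBS.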
RGS4 inhibitor: inhibitors of human regulator of G protein signaling 4; AID 504845; 390,000 tested, 0.039% active; Potency, µM (titrated, usually from 114 µM), for inactives: top-dose activity change, negative = inhibition, actives largely listed as inhibitors; Transcreener GDP fluorescence polarization, RGS4-accelerated GTP hydrolysis; further: on the % scale 0 is the no-effect control and ±100 the full control effect; nearly all actives have a fitted effect of over 75% in size
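MLSMR compounds (23 nl, pin-transferred) preincubated 10 min at room temperature with a 500nM (2x) first reagent, then RGS4 at 900nM (2x) plus Transcreener GDP mix added; fluorescence polarization (620/688 nm) read before and after 90 min at 30 °C.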
TSG101-PTAP inh: blocks PTAP/TSG101 interaction to inhibit HIV-1 budding; Fluorescence polarization, FITC-PTAP peptide / Tsg101 binding; Potency, µM (series often up to 115 µM), for the others: top-dose activity change, negative = inhibition, most hits filed as inhibitors; 340,000 tested, under 10 active; AID 493005; active means well fitted inhibition curve with a large enough effect in the main read-out, with a control signal flat, not every such curve was filed as active; inconclusive means small, poorly fitted or top-dose-only effect, or effect the other way, or a change in a side signal; inactive means no such curve, though single readings can be large or run the other way; further: % of control where 0% means no effect
Target sequence (Q99816 whole entry, looked up): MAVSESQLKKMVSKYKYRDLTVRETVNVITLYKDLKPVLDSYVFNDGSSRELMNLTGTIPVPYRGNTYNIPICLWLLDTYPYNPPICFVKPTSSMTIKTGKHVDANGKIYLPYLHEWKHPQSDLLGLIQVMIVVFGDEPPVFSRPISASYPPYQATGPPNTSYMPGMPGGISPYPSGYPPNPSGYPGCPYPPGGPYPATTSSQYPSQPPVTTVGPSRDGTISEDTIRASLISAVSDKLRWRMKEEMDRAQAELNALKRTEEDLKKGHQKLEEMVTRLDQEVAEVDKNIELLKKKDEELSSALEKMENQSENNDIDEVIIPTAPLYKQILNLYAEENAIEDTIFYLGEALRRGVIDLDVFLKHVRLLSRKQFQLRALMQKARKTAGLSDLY
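FP read-out: FITC-PTAP peptide, 50 nM final, binding Tsg101 binding domain, 10 uM final; 20 min, r.t.; 10 mM HEPES pH 7.5, 0.15 M NaCl, 0.01% Tween 20, 3 mM EDTA, 0.1 mM TCEP.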
MCF10A rereplic: DNA re-replication induction in MCF 10a cells; AID 624296; Potency, µM (titrated, usually from 46.1 µM), for inactives: at the top dose activity, positive = re-replication, actives largely listed as activators; MCF 10A DNA re-replication, Hoechst nuclear intensity, 48 h; 350,000 tested, 2.9% active; further: % of control where 0% means no effect; nearly all actives have a fitted effect of over 50% in size
KB-3-1 tox: kills parental KB-3-1 adenocarcinoma cells; KB-3-1 viability, CellTiter-Glo ATP luminescence, 72 h; Potency, µM (doses to about 46.1 µM), actives largely listed as cytotoxic; 400,000 tested, 1.4% active; further: on the % scale 0 is the no-effect control and ±100 the full control effect; nearly all actives have a fitted effect of over 60% in size
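Viability of parental KB-3-1 cells, measured by CellTiter-Glo luminescence, followed a 72 h incubation at 37 °C with pinned compounds in phenol-red-free DMEM containing 10% FBS.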
SW480 rerep: inducers of DNA re-replication in SW480 colon cancer cells; SW480 DNA re-replication, Hoechst DNA content imaging, 48 h; Potency, µM (series often up to 46.1 µM), inactives show top-dose re-replication activation, usual class: activators; 340,000 tested, 1.8% active; AID 624297; further: % of control where 0% means no effect; nearly all actives have a fitted effect of over 55% in size
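Image-based DNA-content assay: after two days of treatment, nuclei were labelled with the DNA dye Hoechst and imaged, and hits were compounds raising the count of nuclei showing high fluorescence intensity.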
The depositor's hits bear a star; [ ] = dose if it differs, or a comment. Compounds with a hit are over-represented: about 6.6% of the library has one in this group of screens. Unless noted, the call rests on the fitted dose curve; in most records, active means well fitted curve in the direction sought with a large enough effect; inconclusive means small, poorly fitted or top-dose-only effect, or another doubt; inactive means no such curve, though single readings can be large; an effect the other way counts as inactive or inconclusive. Potency means the concentration at half of the fitted maximal effect.

O=C(Nc1ccc(Oc2ccc(NC(=O)Nc3ccc([N+](=O)[O-])cc3)cc2)cc1)Nc1ccc([N+](=O)[O-])cc1 was read as KB-V1 cytotox inconclusive, RGS4 inhibitor -34%, TSG101-PTAP inh -1%, MCF10A rereplic -1%, KB-3-1 tox 18µM* and SW480 rerep 8%.
For O=C(Nc1ccccc1Cl)N1CCN(c2ccccn2)CC1 the results were KB-V1 cytotox 16µM*, RGS4 inhibitor 5%, TSG101-PTAP inh -4%, MCF10A rereplic -1%, KB-3-1 tox inconclusive and SW480 rerep -18%.
For CCCn1c(=S)[nH]c2cc(C(=O)NCc3ccccc3OC)ccc2c1=O the results were KB-V1 cytotox inactive and KB-3-1 tox inactive.
For CC(C)CNC(=O)Nc1cc(C(=O)NCc2ccc(C(C)C)cc2)ccc1N1CCCC1 the results were KB-V1 cytotox inactive, RGS4 inhibitor 21% and KB-3-1 tox inactive.
`COc1ccc(C(=O)Nc2nnc(-c3cccs3)s2)cc1` gave KB-V1 cytotox inconclusive, RGS4 inhibitor -8%, TSG101-PTAP inh 1%, MCF10A rereplic inconclusive, KB-3-1 tox 5.2µM* and SW480 rerep inconclusive.
For O=C(CCCCC(=O)NN=Cc1ccccc1O)NN=Cc1ccccc1O the results were KB-V1 cytotox inactive, RGS4 inhibitor -33%, TSG101-PTAP inh -5%, MCF10A rereplic inconclusive, KB-3-1 tox inconclusive and SW480 rerep 1.5µM*.
`CCOCCCn1c(=NC(C)=O)c(C(=O)OCC)cc2c(=O)n3ccccc3nc21` gave KB-V1 cytotox inactive, RGS4 inhibitor 4%, TSG101-PTAP inh -1%, MCF10A rereplic 1%, KB-3-1 tox inactive and SW480 rerep inconclusive.
`Cc1ccc(CN2C(=O)SC(Nc3ccc(Cl)cc3)C2=O)cc1` (configuration not stated) gave KB-V1 cytotox inconclusive, RGS4 inhibitor -2% and KB-3-1 tox inactive.
`C[C@@H](NC(=O)c1[nH]cnc1C(=O)Nc1ccc(Cl)cc1)c1ccccc1` gave KB-V1 cytotox inconclusive, RGS4 inhibitor 24%, TSG101-PTAP inh -7%, MCF10A rereplic 25%, KB-3-1 tox inconclusive and SW480 rerep -2%.
`O=c1[nH]nc(Br)c(=O)n1C(c1ccccc1)c1ccccc1` gave KB-V1 cytotox 23µM*, RGS4 inhibitor -26%, TSG101-PTAP inh -11%, MCF10A rereplic 0%, KB-3-1 tox inconclusive and SW480 rerep 2%.
For Cc1nnc(NC(=O)c2ccc(S(=O)(=O)N3CCc4ccccc4C3)cc2)o1 the results were KB-V1 cytotox inactive, RGS4 inhibitor 7%, TSG101-PTAP inh -8%, MCF10A rereplic -6%, KB-3-1 tox inactive and SW480 rerep 2%.
For CC(C)CC(NS(=O)(=O)OCC(Cl)(Cl)Cl)c1ccccc1 (configuration not stated) the results were KB-V1 cytotox 23µM*, RGS4 inhibitor -6%, TSG101-PTAP inh -5%, MCF10A rereplic inconclusive, KB-3-1 tox inactive and SW480 rerep -1%.
Screening COC(=O)C1=CN(c2cc(C)cc(C)c2)C=C(C(=O)OC)C1c1ccc(OC)c(O)c1 returned KB-V1 cytotox inconclusive, RGS4 inhibitor 25%, TSG101-PTAP inh -12%, MCF10A rereplic 20%, KB-3-1 tox inconclusive and SW480 rerep inconclusive.
Screening COc1ccc(S(=O)(=O)N2c3ccccc3OCC2C)cc1 (configuration not stated) returned KB-V1 cytotox inconclusive, RGS4 inhibitor -32%, TSG101-PTAP inh -6%, MCF10A rereplic 1.3µM*, KB-3-1 tox 1.2µM* and SW480 rerep 2.6µM*.
For CCN(CC)/[N+]([O-])=N/Oc1cc(O/N=[N+](\[O-])N(C)C)c([N+](=O)[O-])cc1[N+](=O)[O-] the results were RGS4 inhibitor 1%.
